HT1080 IDH1KD tx: kills HT-1080 cells with IDH1 knockdown. hit rate 2% among 360,000. Potency, µM (titrated, usually from 46.1 µM), for inactives: top-dose activity, negative = toxicity, most hits filed as cytotoxic. HT-1080 IDH1 knockdown viability, ATP luminescence, 48 h;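 also: 0% = DMSO wells and -100% = cell-free medium wells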
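Cytotoxicity counter-line: IDH1KD HT-1080, 48 h, CellTiter-Glo. Curves classed by r2, magnitude and activity.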
MCF10A rerep: DNA re-replication induction in MCF 10a cells; MCF 10A DNA re-replication, Hoechst nuclear intensity, 48 h; Potency, µM (top dose mostly 46.1 µM), for the others: at the highest dose activity, positive = re-replication, actives largely listed as activators; hit rate 2.9% among 350,000; also: % of control where 0% means no effect; nearly all actives have a fitted effect of over 50% in size
KB-V1 MDR tox: kills drug-selected multidrug resistant KB-V1 cells; Potency, µM (doses to about 46.1 µM), usual class: cytotoxic; AID 1347076; KB-V1 MDR cells viability, CellTiter-Glo, 72 h; hit rate 3.4% among 400,000; also: % is scaled to controls: 0 for no effect and ±100 for the full control effect; nearly all actives have a fitted effect of over 60% in size
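KB-V1 cells (P-gp-expressing MDR subline of KB-3-1) in phenol-red-free DMEM with 10% FBS were exposed to library compounds over a concentration series for 72 h at 37 degrees C. Viability read by CellTiter-Glo luminescence; concentration-effect curves fitted after normalization.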
HT1080NT lethal: kills 2HG-producing HT-1080-NT fibrosarcoma cells. HT-1080-NT fibrosarcoma viability, CellTiter-Glo ATP luminescence, 48 h. Potency, µM (top dose mostly 46.1 µM), for inactives: at the highest dose activity, negative = less viability, actives largely listed as cytotoxic. hit rate 1.6% among 360,000. AID 686970;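 also: NT is the 2HG producing partner of a matched IDH1 knockdown line; 0% = DMSO-treated cells and -100% = media-only wells without cells; nearly all actives have a fitted effect of over 55% in size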
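Viability of the 2HG-overproducing fibrosarcoma line after 48 hours of compound exposure at 37 degrees C was determined by luminescence with CellTiter-Glo, and concentration-effect curves were then fitted and categorized.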
SW480 rerep: induces DNA re-replication in SW480 colon adenocarcinoma cells | hit rate 1.8% among 340,000 | SW480 DNA re-replication, Hoechst DNA content imaging, 48 h | Potency, µM (doses to about 46.1 µM), for the others: top-dose re-replication activation, usual class: activators; also: % of control where 0% means no effect; nearly all actives have a fitted effect of over 55% in size
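Treated cells incubate 48 hr (37 C, 5% CO2), are stained 40 min with Hoechst, and nuclear fluorescence is enumerated; a rise in nuclei with high DNA signal marks re-replication.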
KB-3-1 cytotox: KB-3-1 parental cell cytotoxicity; KB-3-1 viability, CellTiter-Glo ATP luminescence, 72 h; hit rate 1.4% among 400,000; Potency, µM (titrated, usually from 46.1 µM), usual class: cytotoxic; AID 1347075; also: % is scaled to controls: 0 for no effect and ±100 for the full control effect; nearly all actives have a fitted effect of over 60% in size
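72 h, 37 °C compound treatment of KB-3-1 parental cells; CellTiter-Glo added, 10 min, luminescence read. Data corrected against DMSO-only plates and normalized before curve fitting.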
Numbers without * were called inactive; i = inactive; ? = inconclusive; / = not tested or not shown; + = active, no number; [ ] = another dose, or the depositor's remark. In the library only some 8% were active in any assay of this set; here they are far more common. Calls follow the shape of the dose curve; as a rule, active = well fitted curve in the direction sought with a large enough effect; inconclusive = small, poorly fitted or top-dose-only effect, or another doubt; inactive = no such curve, though single readings can be large; an effect the other way counts as inactive or inconclusive. Potency is read from the fitted curve at half-maximal effect.

SMILES	HT1080 IDH1KD tx	MCF10A rerep	KB-V1 MDR tox	HT1080NT lethal	SW480 rerep	KB-3-1 cytotox
Cn1c(=O)c2c(-c3ccc(Cl)cc3)ccnc2n(C)c1=O	/	/	i	/	/	i
O=c1sc(/C=N/Nc2ccccc2)c(Cl)n1Cc1ccccc1	13µM*	?	i	14.6µM*	14.2%	i
CCN1CCc2nc3sc(C(=O)c4ccc(F)cc4)c(N)c3cc2C1	/	/	i	/	/	i
CN1c2ccccc2-c2nc3ccccc3n2C1c1cccs1 (stereo not given)	?	10.3µM*	?	?	?	?
CCOc1ccc(C(=O)Nc2ccc(NC(=O)c3ccco3)c(Cl)c2)cc1Cl	3.4%	?	i	15.9%	?	?
CC(=O)Nc1ccc(Nc2cc(C(C)C)nc3c(-c4ccccc4)c(C)nn23)cc1	?	?	i	?	?	5.8µM*
COc1cccc(NC(=O)C2(C)CCN2C(=O)CC2CCCC2)c1 (stereo not given)	-8.2%	/	16.4µM*	8.7%	/	i
O=C(CCSCCc1ccccn1)Nc1c(F)cc(F)cc1Br	2.5%	?	16.4µM*	7.9%	0.5%	i
COc1ccc(C)cc1S(=O)(=O)N1CCCCCC1	1.5%	?	i	6.2%	9.6%	i
CC(C)n1ncc2c(C(=O)Nc3cccc(S(=O)(=O)N(C)C)c3)cc(C3CC3)nc21	-2.7%	?	8.2µM*	-2.5%	9.7%	?
COc1ccc(NC(=O)Cc2c(C(=O)O)[nH]c3ccccc23)cc1OC	/	/	i	/	/	i
CCOC(=O)COc1cc(-n2c(=S)[nH]c3ccccc3c2=O)c(Cl)cc1Cl	-16.1%	?	i	-7.1%	-2.3%	i
O=C(c1cccnc1)N1CCN(S(=O)(=O)c2ccc3ccccc3c2)CC1	-0.1%	0.0%	18.4µM*	-1.3%	-8.1%	16.4µM*
CC(=O)N1N=C(c2ccncc2)CC1c1ccccc1O (stereo not given)	6.0%	2.9%	i	8.2%	-2.8%	?
CC(C)n1c(=N)c(C(=O)NC2CCCCC2)cc2c(=O)n3ccccc3nc21	/	/	?	/	/	i
COc1ccccc1-c1cc(C(=O)NCc2cccs2)no1	5.0%	26.1%	i	-2.6%	3.4%	i
CCc1cccc2c(C(=O)C(NC(C)CC)c3ccccc3)c[nH]c12 (stereo not given)	?	15.1%	i	20.6µM*	0.7%	i
Cc1ccc(C(C)C)c(OCCCN2C(=O)NC(C)(C)C2=O)c1	1.4%	?	14.6µM*	-0.8%	9.8%	i
CCCCc1nc2ccccc2c(=O)n1NC(=O)c1c(O)c2c(n(CC(C)C)c1=O)CCCC2	8.3%	4.9%	2.59µM*	17.0%	-2.0%	4.61µM*
Cc1ccc(OCC(=O)Nc2ccc(OCc3cc(=O)n4ccsc4n3)cc2)cc1	/	/	i	/	/	i
COc1cc(OC)cc(C(=O)Oc2c(CN3CCOCC3)cc(Cl)c3cccnc23)c1	-26.5%	-3.2%	?	?	?	i
COc1ccc(-c2oc(=O)c3cc(OC)c(OC)cc3c2C#CC2(O)CCCCC2)cc1	8.8%	2.06µM*	?	10.1%	-10.7%[9.22 µM]	i
S=C(Nc1ccccc1Cl)N1CCCCCC1	7.6%	-16.9%	i	23.6%	1.4%	i
CCC(=O)Nc1nc2ccc3sc(C)nc3c2s1	?	-7.2%	?	-21.9%	-3.1%	?
CC(O)(c1ccccc1)c1nc(-c2ccccc2)cs1 (stereo not given)	?	/	i	?	/	i
SMILES	HT1080 IDH1KD tx	MCF10A rerep	KB-V1 MDR tox	HT1080NT lethal	SW480 rerep	KB-3-1 cytotox
CC(C)=CC(=O)N1CC[C@@H](N2CCN(c3ccccc3F)CC2)[C@H](O)C1	3.5%	2.9%	i	-2.7%	-7.0%	i
Cc1ccc2onc(CNC(=O)N3CCN(c4cc(Cl)ccc4C)CC3)c2c1	/	/	i	/	/	i
CCOC(=O)c1[nH]c2ccccc2c1NC(=O)c1cc(OC)cc(OC)c1	/	/	8.2µM*	/	/	i
N#C/C(=C/c1ccc([N+](=O)[O-])cc1)C(=O)Nc1ccccc1O	1.5%	15.8%	?	-2.3%	18.5%	i
Cc1ccc(CNc2nc(NCc3ccccc3)nc3ccsc23)c(C)c1	?	/	?	25.9µM*	/	?
C[C@H]1COc2cccc(N3CCC[C@@H]3CO)c2S(=O)(=O)N1	18.5%	/	i	?	/	i
COc1ccc(-c2cc(Cl)cc3c(=O)c4ccccc4n(C)c23)cc1F	15.6%	?	i	6.3%	18.4µM*	i
C/C(=N\NC(=O)C(N)=O)c1ccc(NC(=O)c2cccs2)cc1	0.7%	1.6%	i	0.6%	2.4%	i
O=C(NC(Nc1ncc(S(=O)(=O)c2ccc([N+](=O)[O-])cc2)s1)(C(F)(F)F)C(F)(F)F)c1ccc(Cl)cc1	?	9.2µM*	?	3.26µM*	?	20.6µM*
Cc1nn(-c2ccc(F)cc2)c(-n2cccc2)c1C(=O)N1CCN(c2ccccc2F)CC1	/	/	10.3µM*	/	/	?
COc1cc2c(cc1OC)C1(NCC2)C(=O)Nc2ccccc21 (stereo not given)	-21.3%	-2.0%	i	2.5%	-1.2%	i
Oc1c(Cl)cc(Cl)cc1CNc1ccc(Br)cn1	?	11.2µM*	i	?	1.7%	i
CCn1c(=N)c(C(=O)NCc2ccccc2)cc2c(=O)n3cccc(C)c3nc21	/	/	i	/	/	i
CC(C)Cn1cc(NC(=O)NCc2ccccc2Cl)c2ccccc2c1=O	/	/	i	/	/	i
N#C/C(=C\c1ccc(N2CCOCC2)o1)C(=O)Nc1ccc(O)cc1	-7.6%	?	i	0.5%	?	i
Cc1cc(OCC(=O)Nc2ccc(F)c(F)c2)nc(C(C)C)n1	-2.8%[9.24 µM]	?	i	?	23.1µM*	i
Clc1cc(Cl)c(OCC#CI)cc1Cl	/	21.1µM*	/	/	?	/
CC(C(=O)Nc1c2c(cc3c1CCC3)CCC2)N1CCCC1 (stereo not given)	1.0%	0.0%	i	-6.1%	-9.3%	i
COc1ccc(-n2cc(-c3ccc(C)cc3)[n+]3c2SCC3)cc1	2.31µM*	?	i	2.91µM*	-6.5%	?

Compound activity: PubChem BioAssay, National Center for Advancing Translational Sciences (NCATS)
